CRE-bla Fsk: alters forskolin-stimulated CRE reporter signaling in CHO cells; CHO CRE-bla reporter (cAMP response element driving beta-lactamase), forskolin EC10, beta-lactamase ratio; Potency, µM (top dose mostly 38.2 µM), inactives show at the highest dose activity change, negative = inhibition, actives largely listed as activators; hit rate 2.5% among 71,000; AID 662; active means well fitted activation curve with a large enough effect in the signal ratio, with a control signal flat, not every such curve was filed as active; inconclusive means small, poorly fitted or top-dose-only effect, or effect the other way, or a change in a side signal; the % refers to the signal ratio; further: % of control where 0% means no effect
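CRE-bla CHO reporter cells treated with compound titration plus EC10 NKH 477 (water-soluble forskolin), incubated 3 h at 37 °C; CCF4 loading 2 h at room temperature, 460/530 nm emission ratio read, AC50 values derived for positive or negative modulators.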
p53ts 39C tox: p53ts cell cytotoxicity, nonpermissive temperature | H1299-p53A138V viability at 39C, ATP luminescence, 24 h | Potency, µM (top dose mostly 46.1 µM), for the others: top-dose activity change, negative = cell killing, actives largely listed as cytotoxic | hit rate 1.5% among 130,000 | AID 902; further: on the % scale 0 is the no-effect control and ±100 the full control effect; nearly all actives have a fitted effect of over 55% in size
p53ts 32C tox: cytotoxicity in p53ts cells at permissive temperature. H1299-p53A138V at 32C, ATP luminescence viability, 24 h. Potency, µM (highest dose often 46.1 µM), for inactives: at the top dose activity change, negative = cytotoxicity, usual class: cytotoxic. hit rate 0.93% among 130,000. AID 924;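 further: 0% = DMSO and -100% = full killing by reference compound; nearly all actives have a fitted effect of over 55% in size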
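Cells: H1299 p53ts (A138V), 600/well, pre-incubated 16–30 h at 37C. Cpd up to 46 uM, 24 h, 32C. Readout: ATPlite luminescence, 20 min RT. Normalization: DMSO vs tamoxifen 100 uM. AC50 by Hill equation.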
Peg3 imprint: inducers of genomic imprint erasure in mouse ES cells | mouse ES Peg3-LacZ reporter, beta-gal luminescence, 40 h | Potency, µM (top dose mostly 60.7 µM), for the others: at the highest dose activity change, positive = activation, actives largely listed as activators | hit rate 0.02% among 110,000
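Readout: BetaGlo luminescence (5 min, room temp) for LacZ from the normally silent maternal Peg3 allele in female Peg3LacZ-Neo ES cells. Cells 300/well, 40 h, 37C, 5% CO2. Data normalized per plate to negative controls.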
IkB sig inh: IkB pathway inhibition in ABC-DLBCL cells | ABC-DLBCL IkBa-CBG/CBR dual luciferase ratio, 4 h; response scale: scaled: untreated 0%, proteasome inhibitor 100% | Potency, µM (series often up to 57.1 µM), for inactives: at the top dose IkBa stabilization activation | hit rate 0.04% among 110,000 | AID 445; active means well fitted curve in the direction sought with a large enough effect in the signal ratio, not every such curve was filed as active; inconclusive means small, poorly fitted or top-dose-only effect, or a change in a side signal; the % refers to the signal ratio;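 further: the direction sought is a rising ratio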
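In this assay, an IκBα–CBG68 fusion accumulates when IKK-driven degradation is blocked; native CBR normalizes for cell number. OCI-Ly3 cells were treated 4 h with compound and doxycycline, then green and red light read after Chroma-Glo addition.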
Starred values were filed as active, the others as inactive; u = inconclusive; x = no result shown; ! = a repeat was not active; [ ] = another dose, or the depositor's remark. An excerpt weighted towards active compounds, which were near 3% of everything screened. Unless noted, the call rests on the fitted dose curve; in most records, active means well fitted curve in the direction sought with a large enough effect; inconclusive means small, poorly fitted or top-dose-only effect, or another doubt; inactive means no such curve, though single readings can be large; an effect the other way counts as inactive or inconclusive. Potency means the concentration at half of the fitted maximal effect.

SMILES | CRE-bla Fsk | p53ts 39C tox | p53ts 32C tox | Peg3 imprint | IkB sig inh
COc1ccc2nc(SCC(N)=O)[nH]c2c1 | u | 8.3% | 4.1% | -15.6% | -1.2%
COc1ccc(OC)c(NC(=O)c2ccc(-c3nc(COc4ccccc4)c(C)o3)cc2)c1 | x | -17.7% | -1.7% | -5.1%[10.9 µM] | 1.5%
CN1CCN(c2nc(-c3cccnc3)nc3ccccc23)CC1 | 10µM*! | 2.9% | -4.3% | -2.6% | 3.5%
CC(C)Sc1ncc(Cl)c(C(=O)Nc2ccc(S(=O)(=O)N3CCCCC3C)cc2)n1 (centres undefined) | x | -11.8% | 11.7% | -12.6%[10.9 µM] | -0.8%
Cn1c(=O)c2c(SCC(=O)NCC3CCCO3)nc(-c3cccs3)nc2n(C)c1=O (centres undefined) | 12.2% | 20.9% | -5.3% | u | -0.8%
Cc1occc1-c1nc(-c2ccccn2)no1 | 9.0% | 12.6µM* | 10µM* | -91.7% | 6.2%
COc1ccc(Cn2c(=O)c3ccccc3n3c(-c4cccc(OC)c4OC)nnc23)cc1 | x | 3.1% | -5.7% | -17.7%[10.9 µM] | -1.6%
COc1ccc(OC)c(CNC(=O)c2ccccc2NC(=O)c2nsc3ccccc23)c1 | x | u | -17.0% | -16.0%[10.9 µM] | 0.8%
CC(N)=NCCCC[C@@H](N)C(=O)O | x | x | x | -4.8% | x
CCN(CC)S(=O)(=O)c1ccc2c(c1)c(=O)c(C(=O)NCc1ccccc1Cl)cn2C | x | 6.31µM* | u | 27.7%[10.9 µM] | u
CCOc1cccc2c1OC(c1cc(OC)c(OC)c(OC)c1)N1N=C(c3ccc(C)o3)CC21 (centres undefined) | x | u | 11.2µM* | x | x
CCCCN(CCCC)CC(O)Cn1cc(/C=C/C(=O)c2ccccc2)c2ccccc21 (centres undefined) | x | u | u | -14.3%[10.9 µM] | u
O=C(c1ccc2c(c1)OCCO2)N(Cc1cccnc1)c1nc2ccc(F)cc2s1 | x | 12.5% | -21.9% | -1.3%[10.9 µM] | u
CCCCCCOC(=O)C(C#N)c1nc2ccccc2nc1N1CCCCC1 (centres undefined) | u | -1.9% | 6.7% | 6.3% | 2.6%
c1csc(-c2nc3nc4ccccc4nc3n2Cc2ccc3c(c2)OCO3)c1 | 10µM* | 0.0% | u | -4.9% | -1.7%
CC#C[C@]1(O)CC[C@H]2C3CCC4=CC(=O)CCC4=C3[C@@H](c3ccc(N(C)C)cc3)C[C@@]21C (some centres undefined) | x | x | x | -11.6% | x
Cc1sc2nc(SCC(=O)N(CCO)CCO)n(C3CCCCC3)c(=O)c2c1C | 12.6µM* | -2.2% | 0.1% | -8.1% | 4.1%
C/C=C/Cn1c(SCc2ccc(Cl)cc2)nc2c1c(=O)[nH]c(=O)n2C | 2µM* | -17.5% | -3.5% | -0.7% | u
Fc1ccc(-c2nnc(NC3=NCCCCC3)o2)cc1 | -0.6% | 3.98µM* | 3.98µM* | -92.0% | u
O=C(NCc1ccco1)c1ccc(Cn2c(SCc3ccccc3F)nc3cccnc32)cc1 | x | x | -25.7% | x | x
Cc1ccc(-c2nc(CS(=O)CC(=O)N3CCN(c4ccc(Cl)cc4)CC3)c(C)o2)cc1 (centres undefined) | x | -20.3% | -6.2% | -9.9%[10.9 µM] | u
COc1cccc(-c2nc(NCc3cnc(C)cn3)c3ccccc3n2)c1 | 12.6µM* | -4.4% | -0.9% | -15.5% | -1.7%[11.4 µM]
CCC(C)c1ccc(OCC(=O)Nc2ccc(-c3nc4ncccc4o3)cc2)cc1 (centres undefined) | x | 10µM* | u | -17.7%[10.9 µM] | -0.9%
COC(=O)c1ccc(Cl)cc1NC(=O)Nc1nnc(N2CCCC2)s1 | x | 10.3% | -6.2% | -10.6%[10.9 µM] | u
COc1ccc(CCNC(=O)Cn2c(=O)c3cccn3c3ccccc32)cc1OC | x | 15.8µM* | -21.3% | -3.3%[10.9 µM] | u
SMILES | CRE-bla Fsk | p53ts 39C tox | p53ts 32C tox | Peg3 imprint | IkB sig inh
COc1cc2c(=O)n(Cc3ccco3)c(=O)n(CC(=O)c3cccc(Br)c3)c2cc1OC | 3.98µM* | 12.2% | -9.0% | 1.1% | 0.6%
Cc1ccc(NC(=O)CN2C(=O)C3(SCC(=O)N3c3ccc(F)c(F)c3)c3ccccc32)c(C)c1 (centres undefined) | x | -1.5% | 2.5% | -9.2%[10.9 µM] | u
CN(C)c1ncc2nc(CCc3ccccc3)c(=O)n(C3CC3)c2n1 | 3.16µM* | -0.2% | 3.2% | -12.9% | -3.9%[11.4 µM]
Cc1ccc(Cl)cc1NC(=O)c1nnn(Cc2ccccc2)c1N | x | -12.9% | 11.0% | -6.3%[10.9 µM] | 0.8%
Cc1cc(C)c(S(=O)(=O)NCCc2sc3nc(-c4ccc(F)cc4)nn3c2C)c(C)c1 | x | -20.7% | -9.8% | -14.7%[10.9 µM] | u
O=S(=O)(c1ccc(-c2csc(=Nc3ccc(OC(F)(F)Cl)cc3)n2CCCO)cc1)N1CCCC1 | x | -12.9% | 9.8% | -25.5%[10.9 µM] | u
Cc1ccc(Nc2nc3nonc3nc2Nc2cccc(C(F)(F)F)c2)cc1Cl | x | 10µM* | 12.6µM* | -29.8%[10.9 µM] | u
OC(COc1ccc(Br)cc1)CN1CCOCC1 (centres undefined) | -7.6% | 3.1% | 1.3% | 4.7% | -1.0%
CCOc1ccc(NC(=O)c2c(NCc3sccc3C)sc3c2CCCCC3)cc1 | x | 3.9% | 2.0% | -6.8%[10.9 µM] | u
Cc1c(C)c2cc(Cl)c(O)c(CN(C)C)c2oc1=O | 10µM* | 14.2% | 6.6% | -6.3% | 1.8%
Fc1cccc2sc(Nc3nnc(-c4ccccc4)o3)nc12 | u | 10µM* | 15.8µM* | -51.4% | u
O=C1CCCC/C1=C\Nc1ccccc1C(=O)O | -8.2% | 2.0% | -1.6% | -4.3% | 7.4%
COc1cc(N=c2c([N+](=O)[O-])nn(-c3ccc4c(c3)OCCO4)n2O)cc(OC)c1 | x | 11.2µM* | x | x | x
O=C(NCCc1nc2ccccc2n1CCCOc1ccc(Cl)cc1)C1CCCCC1 | x | 15.8µM* | u | -5.1%[10.9 µM] | u
CC1CCCN(S(=O)(=O)c2ccc(C(=O)Nc3nnc(-c4ccccc4Cl)o3)cc2)C1 (centres undefined) | -2.0% | -23.4% | -19.1% | -16.3% | 0.4%
Cc1ccc2nc(-c3cccc(NC(=O)CSc4ccc(Cl)cc4)c3)oc2c1 | x | 14.1% | 12.6µM* | -52.3%[10.9 µM] | 1.4%
Nc1cc(C2CCCC2)nn1-c1ccccc1 | -7.8% | u | 12.6µM* | -83.8% | 1.2%
CC1=C(C(=O)Nc2ccccc2C)C(c2ccccn2)n2nc(SCc3ccccc3F)nc2N1 (centres undefined) | x | 6.31µM* | -14.4% | 1.7%[10.9 µM] | 2.4%
COCCOC(=O)c1[nH]c2c(c1C)C(=O)CC(c1ccco1)C2 (centres undefined) | 10µM* | -1.5% | 0.1% | -21.8% | u
Cn1c(=O)c2sccc2n2c(CCCC(=O)Nc3ccc(Oc4ccccc4)cc3)nnc12 | x | -11.5% | -0.2% | -16.8%[10.9 µM] | u
CCOC(=O)C1CCN(C(=O)CN2c3ccc(C(C)C)cc3-c3ccccc3S2(=O)=O)CC1 | x | -0.5% | 6.4% | -15.6%[10.9 µM] | u
CCCCN1C(=O)C(O)(c2c[nH]c3ccccc23)c2cc(Br)ccc21 (centres undefined) | x | u | 0.7% | -4.1%[10.9 µM] | u
CCOC(=O)c1ccccc1N/C=C1\CCCC1=O | 10µM* | 2.9% | -14.5% | -14.2% | 2.4%

Bioassay records from PubChem BioAssay.
